Test in all cases: NCI-60 one-dose screen, 48 h (100 = growth as untreated, 0 = no growth, -100 = all killed)
Settings in all cases: 10 µM

In assay [1] the test system is NCI-H23 lung.
Assay [2] concerns NCI-H226 lung.
Assay [3] deals with NCI-H322M lung.
Assay [4] relates to HOP-62 NSCLC.
In assay [5] the test system is NCI-H460 lung.
Assay [6] relates to NCI-H522 lung.
Assay [7] relates to A549/ATCC NSCLC.
Assay [8] has as its system 786-0 renal.
The test system of assay [9] is COLO 205 colon.
For assay [10], the system named is DU-145 prostate.

Compounds without any hit were thinned out: in the full panel of roughly 83,000, 20% have a hit.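 Activity criterion: percent growth below 10, measured after cells in 96-well plates were exposed to a single compound concentration for 48 hours.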 Values without a mark were called inactive. The source made the active and inactive calls.

The source of these data is PubChem BioAssay (NCI).

In the case of `Nc1ccn(C2CC(O)C(CO)O2)c(=O)n1` (stereo not given), the growth was 105% in assay [1]; 99.1% in assay [2]; 223% in [3]; 98.8% in [4]; 102% in assay [5]; 109% in [6]. Besides, the growth in assay [7] was 108%; in assay [8] it was 100%; in assay [9] it was 108%; in assay [10] it was 120%.

For the molecule `Nc1ccccc1NC(=O)CCCCC(=O)Nc1ccc2c(c1)/C(=C/c1ccc[nH]1)C(=O)N2`, the growth in [1] is 89.6%; in [2] it was 52.2%; in assay [3], 63.3%; in [4], 83%; in [5], 73.9%; in assay [6] it was 37.5%. Besides, the growth in [7] is 92.9%; in assay [8] it was 90.2%; in [9], 87.4%; in assay [10], 70.7%.

For `CCCC1(CC(=O)O)OCCc2c1[nH]c1ccccc21` (stereo not given), the growth in assay [1] is 93.4%; in assay [2], 98.4%; in assay [3], 109%; in assay [4] it was 107%; in [5], 109%; in [6], 37.2%. In addition, the growth was 99.3% in assay [7], 103% in [8], 229% in [9] and 114% in assay [10].

Consider `Cc1ccc(N=Nc2c(N)nc(N)[nH]c2=O)cc1C`, for which the growth in assay [1] was 101%; in [2], 93.5%; in assay [3], 83.1%; in assay [4], 92.9%; in [5], 107%; in assay [6], 92.1%. For the same molecule, the growth was 104% in assay [7], 91.2% in assay [8], 112% in [9] and 117% in [10].

Consider `Fc1cc(C(F)(F)F)ccc1-c1cncnc1NC1CCCCCC1`, for which the growth in assay [1] is 92.6%; in [2] it was 82.6%; in [3], 104%; in [4] it was 93.1%; in [5], 102%; in assay [6] it was 91.3%. In addition, the growth in [7] was 85.4%; in assay [8] it was 97.9%; in assay [9], 105%; in assay [10], 101%.

Consider `COc1cc(CNCCCCCCN2C(=O)c3cccc4cccc(c34)C2=O)ccc1O`, for which the growth in assay [1] is 84%; in assay [2], 96.4%; in assay [3] it was 67.3%; in assay [4] it was 70.3%; in assay [5], 78.1%; in assay [6], 60.9%. Also, the growth in [7] was 64.3%; in [8] it was 58.3%; in assay [9] it was 45.8%; in [10], 80.9%.

For `COc1cc(Cl)cc(-c2nn(-c3cccc(NC(=O)c4ccc(Cl)c(Cl)c4)c3)cc2-c2ccncc2)c1`, the growth in assay [1] is 75.3%; in assay [2], 66.3%; in assay [3], 84.5%; in assay [4], 105%; in assay [5], 65.2%; in assay [6], 53.7%. In addition, the growth in [7] was 59.7%; in [8], 74.1%; in [9], 81.5%; in [10] it was 88.5%.

Turning to `CCCCCCN1C(=O)C2=C(c3ccc(Cl)cc3)Nc3c(c(C)nn3-c3ccccc3)C2c2ccccc21` (stereo not given), the growth in assay [1] is 98.6%; in assay [2], 77.5%; in assay [3] it was 90.5%; in assay [4] it was 96.8%; in assay [5] it was 106%; in [6] it was 80.7%. Besides, the growth in [7] is 85.2%; in assay [8] it was 89%; in assay [9] it was 106%; in assay [10], 104%.

With `O=C1/C(=C\c2ccc(F)cc2)CN(C(=O)c2ccc([N+](=O)[O-])cc2)C/C1=C\c1ccc(F)cc1`, the growth in assay [1] is 49.3%; in assay [2] it was 38.2%; in assay [3], 76.3%; in assay [4], 32.9%; in assay [5] it was 68.4%; in [6], 46.9%. In addition, the growth in assay [7] is 52.9%; in [8] it was 20.3%; in [9] it was 38.8%; in assay [10], 25.5%.

With `Cc1cccc(Cl)c1NC(=O)c1ccc2nc(NC(=O)NC3CCN(C)CC3)sc2c1`, the growth in assay [1] is 82.3%; in [2], 121%; in [3], 95.5%; in assay [4], 63.1%; in [5], 114%; in assay [6], 83.5%. The growth in assay [7] was 91.5%; in [8], 91.2%; in [9], 37.4%; in [10], 103%.

As for `CC[C@H]1CCC/C=C/[C@@H]2C[C@H](O)C[C@H]2[C@H](O)/C=C/C(=O)O1`, the growth in [1] was -12.8% (active); in [2], -1.27% (active); in [3], -2.58% (active); in [4] it was 25.2%; in assay [5], 6.08% (active); in assay [6] it was -56.8% (active). Further, the growth in assay [7] is 5.74% (active); in assay [8], -49% (active); in [9], -97.2% (active); in assay [10] it was 3.43% (active).

Turning to `Clc1ccc(Nc2ccnc(NCCCNc3ccnc4cc(Cl)ccc34)n2)cc1`, the growth is 45.6% in [1]; 93.7% in [2]; -16.7% (active) in [3]; 19.6% in [4]; -28.8% (active) in [5]; -76% (active) in assay [6]. In addition, the growth was -65.1% (active) in assay [7], -98.9% (active) in [8], -91.1% (active) in [9] and 9.74% (active) in assay [10].

Regarding `COc1ccc(OC)c(/C=C/c2nc(SC)n(-c3ccc(Cl)cc3)n2)c1`, the growth in [1] was 59.7%; in assay [2] it was 70.9%; in [3], 73.3%; in [4] it was 90.3%; in [5], 85.2%; in assay [6] it was 81.6%. Moreover, the growth in [7] was 64.8%; in [8] it was 86.8%; in [9], 78.1%; in assay [10], 93.9%.

On to `O=C1Nc2ccc(Cl)cc2/C1=C\c1c(-c2ccc(Cl)cc2)nc2sc(C3CC3)nn12`, for which the growth in [1] is 67%; in assay [2], 29.7%; in assay [3] it was 61.3%; in [4], -0.353% (active); in [5], 51.4%; in assay [6], 42.9%. For the same molecule, the growth was 56.4% in assay [7], 31.8% in assay [8], 71.9% in assay [9] and 59.2% in assay [10].

For `CCCCCCNC(=O)Oc1ccc(/C(=C(/CC)Cc2ccccc2)c2ccc(OCCN3CCCCC3)cc2)cc1`, the growth in assay [1] was 91%; in assay [2] it was 88.6%; in assay [3] it was 91.4%; in assay [4], 86.6%; in assay [5], 73.4%; in [6] it was 77.9%. The growth in [7] was 76.7%; in assay [8], 78.6%; in assay [9], 51.4%; in assay [10] it was 96.6%.

As for `COc1ccc(-c2nc(-c3nc4ccc(Cl)cc4[nH]3)c3ccccn23)cc1`, the growth in [1] is 84.1%; in assay [2], -45.7% (active); in assay [3], 54.6%; in assay [4] it was -77.9% (active); in assay [5], -24.1% (active); in assay [6], -3.06% (active). Besides, the growth in [7] was -37.4% (active); in assay [8], -72.7% (active); in assay [9], 76%; in assay [10], 25.6%.

`CCN(CC)CCSCCCNc1c2ccc(Cl)cc2nc2ccc(OC)cc12`: the growth is -30.8% (active) in assay [1]; 48.7% in [2]; -35.6% (active) in assay [3]; -31.6% (active) in assay [4]; -39.7% (active) in assay [5]; -79.1% (active) in assay [6]. Also, the growth is -29.5% (active) in assay [7], -37.3% (active) in assay [8], -82.9% (active) in assay [9] and 1.82% (active) in assay [10].

With `CCN(CC)Cc1cc(Nc2ccnc3cc(Cl)ccc23)ccc1OC`, the growth is 87.8% in assay [1]; 105% in [2]; 99% in assay [3]; 88% in assay [4]; 90.1% in [5]; 69.3% in [6]. Besides, the growth in [7] is 89.6%; in assay [8], 97.4%; in [9] it was 62.4%; in assay [10] it was 107%.

With `COc1cc(C2CC(c3ccc(Nc4ccnc5cc(Cl)ccc45)cc3)=NN2c2ccc(Cl)cc2)cc(OC)c1OC` (stereo not given), the growth in assay [1] was 74.4%; in assay [2], 82.9%; in assay [3] it was 75.8%; in assay [4], 46.8%; in assay [5], 43.4%; in assay [6], 9.33% (active). The growth in [7] was 44.6%; in [8] it was 68.8%; in [9] it was 75.7%; in assay [10], 64%.

For `COc1ccc(OC)c2c1C(=O)CC2C` (stereo not given), the growth in assay [1] was 102%; in [2], 101%; in assay [3], 96.5%; in [4], 101%; in [5], 104%; in assay [6], 110%. Further, the growth in assay [7] was 103%; in [8], 108%; in assay [9], 106%; in [10], 107%.

`O=C1CC[C@@H]2CCCC[C@@H]2C1`: the growth in assay [1] is 99.9%; in [2] it was 105%; in assay [3], 110%; in assay [4] it was 96.7%; in assay [5], 112%; in [6], 90.3%. Besides, the growth was 107% in assay [7], 103% in [8], 108% in assay [9] and 123% in [10].

Take `CSc1nn(-c2ccccc2)c2ncnc(Oc3ccc(C)cc3)c12`: the growth in assay [1] was 91.8%; in [2], 81.4%; in [3], 82%; in [4] it was 67.5%; in [5], 91%; in [6], 75.5%. The growth was 80% in assay [7], 65.4% in assay [8], 113% in assay [9] and 105% in assay [10].

As for `Cc1ccc(-c2nc(/C=C3/C(=O)N(C)c4ccc(F)cc43)c3ccccn23)cc1`, the growth in [1] was 86.5%; in assay [2], 106%; in [3] it was 103%; in [4] it was 77.9%; in [5], 96.7%; in [6], 60.5%. For the same molecule, the growth in assay [7] is 94.1%; in [8] it was 107%; in [9] it was 120%; in assay [10], 99.3%.

Consider `Nc1nc(N)c2c(ccc3nccc32)[nH]1`, for which the growth in [1] was 50%; in [2], 123%; in assay [3] it was 61%; in assay [4], 74.8%; in assay [5], 20%; in assay [6] it was 37.9%. Moreover, the growth is 2.16% (active) in assay [7], 35.8% in [8], 71.4% in assay [9] and 62.2% in [10].

`NC(=O)c1ccc(-c2cccc3c(=O)nc(N4CCOCC4)oc23)cc1`: the growth in assay [1] was 92.4%; in assay [2], 82.6%; in assay [3], 93%; in assay [4], 95.1%; in assay [5] it was 105%; in [6], 89.5%. Moreover, the growth was 100% in [7], 100% in assay [8], 104% in assay [9] and 103% in assay [10].

Regarding `COc1cc(/C=C2\CCCC3=C2N=C2SC=NN2C3c2cc(OC)c(OC)c(OC)c2)cc(OC)c1OC` (stereo not given), the growth in [1] is 28.9%; in assay [2], 13.6%; in assay [3], 28.4%; in assay [4], 11.8%; in assay [5], 1.24% (active); in assay [6], 46.5%. For the same molecule, the growth in [7] was 13.1%; in assay [8] it was 32%; in assay [9], 25.7%; in [10] it was 8.36% (active).

In the case of `c1ccc(CO[C@H]2CO[C@H]3[C@@H]2OC[C@H]3OCc2ccccc2)cc1`, the growth in [1] is 107%; in assay [2] it was 101%; in assay [3] it was 101%; in [4] it was 97.7%; in [5], 110%; in assay [6], 100%. The growth in assay [7] was 111%; in assay [8], 104%; in assay [9], 100%; in assay [10], 119%.

Take `CC/C(=C(/c1ccc(OCCN(C)C)cc1)c1ccc(OC(=O)CCC(=O)c2c(C)[nH]c(/C=C3\N=C(c4ccc[nH]4)C=C3OC)c2C)cc1)c1ccccc1`: the growth was 52.3% in assay [1]; 23.4% in assay [2]; 75.3% in [3]; 28% in [4]; 51% in assay [5]; -0.572% (active) in [6]. The growth in [7] was 11%; in assay [8], 21.4%; in [9], 28.3%; in [10], 21.4%.
